The record followed here is PubChem BioAssay (EPA / NIEHS).

Active and inactive are the calls of the source. Rule for the calls: active = hit-call score of the fitted dose curve at least 0.9, where 1 is the maximum; inactive = score below 0.9.

Chain of Hepatocyte nuclear factor 6 (Homo sapiens) (Q9UBC0 whole entry, looked up, the tested form may be a part): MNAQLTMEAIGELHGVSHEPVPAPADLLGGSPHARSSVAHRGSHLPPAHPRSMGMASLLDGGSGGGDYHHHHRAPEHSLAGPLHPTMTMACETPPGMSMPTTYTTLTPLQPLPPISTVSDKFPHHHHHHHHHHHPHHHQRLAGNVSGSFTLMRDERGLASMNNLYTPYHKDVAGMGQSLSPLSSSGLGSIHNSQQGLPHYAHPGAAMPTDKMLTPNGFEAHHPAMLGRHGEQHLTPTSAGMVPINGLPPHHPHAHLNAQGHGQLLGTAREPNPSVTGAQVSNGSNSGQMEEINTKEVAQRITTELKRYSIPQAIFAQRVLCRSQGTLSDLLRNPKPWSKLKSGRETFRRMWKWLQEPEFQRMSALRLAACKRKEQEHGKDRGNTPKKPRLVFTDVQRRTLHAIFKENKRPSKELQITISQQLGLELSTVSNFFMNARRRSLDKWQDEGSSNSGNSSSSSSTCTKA
Chain of Hypoxia-inducible factor 1-alpha (Homo sapiens) (Q16665 whole entry, looked up): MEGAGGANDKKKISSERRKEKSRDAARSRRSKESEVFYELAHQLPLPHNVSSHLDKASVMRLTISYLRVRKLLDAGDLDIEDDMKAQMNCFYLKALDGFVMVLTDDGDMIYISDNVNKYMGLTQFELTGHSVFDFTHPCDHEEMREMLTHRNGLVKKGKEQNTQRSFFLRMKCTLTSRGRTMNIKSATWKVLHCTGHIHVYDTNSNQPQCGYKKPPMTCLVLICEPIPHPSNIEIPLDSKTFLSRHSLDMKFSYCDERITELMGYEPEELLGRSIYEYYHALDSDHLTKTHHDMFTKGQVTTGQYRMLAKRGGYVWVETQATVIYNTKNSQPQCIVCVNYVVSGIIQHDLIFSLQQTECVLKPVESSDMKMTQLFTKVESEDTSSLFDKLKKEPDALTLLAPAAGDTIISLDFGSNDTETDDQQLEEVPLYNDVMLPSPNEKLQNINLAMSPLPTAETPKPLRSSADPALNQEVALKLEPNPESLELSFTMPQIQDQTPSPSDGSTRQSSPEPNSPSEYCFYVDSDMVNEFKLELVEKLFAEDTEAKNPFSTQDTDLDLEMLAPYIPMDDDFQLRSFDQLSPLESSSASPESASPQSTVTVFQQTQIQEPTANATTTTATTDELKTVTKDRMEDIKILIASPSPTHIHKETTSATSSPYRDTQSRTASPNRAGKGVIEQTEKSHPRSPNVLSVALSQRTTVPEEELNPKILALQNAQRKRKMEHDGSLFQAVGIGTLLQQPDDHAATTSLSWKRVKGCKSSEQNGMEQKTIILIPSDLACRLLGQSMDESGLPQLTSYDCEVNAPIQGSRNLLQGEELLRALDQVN

One assay addresses Hypoxia-inducible factor 1-alpha (Homo sapiens) (UniProt Q16665). The experiment in a line: ATG_HIF1a_CIS: Attagene CIS-FACTORIAL HepG2 Assay for human Hypoxia Inducible Factor 1 (HIF1A) (AID 2282951). The conditions noted are these: HepG2 Attagene cis-factorial HIF1a reporter transcription; actives raise or lower the signal. The method, boiled down: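 RT-PCR/capillary electrophoresis fluorescence readout of reporter transcripts from endogenous-TF-driven cis elements in transfected HepG2 cells, 24 h exposure; activity fitted in both directions against DMSO controls.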
Turning to `CCCC(O)C(O)CO` (configuration not stated), the outcome was inactive.
Take `C=C(C#N)C(=O)OCC`: the compound was called inactive.
On the same count and under the same terms, then `CC(C)=CCCC(C)CC(=O)O` (configuration not stated), with “inactive”.
Regarding `Nc1ccc(NCCO)c([N+](=O)[O-])c1`, the compound was called inactive.
As for `Oc1ccc2cc(SSc3ccc4cc(O)ccc4c3)ccc2c1`, the AC50 was 30.6 µM (active).
As for `CC1=CC[C@@]23C[C@@H]1C(C)(C)[C@@H]2CC[C@H]3C`, the outcome was inactive.
`C=C(C)CNCC`: the result was inactive.
For `CC(=O)NCCO`, the compound was classed as inactive.
On the same count and under the same terms, then `CC(C)(N=C=O)c1cccc(C(C)(C)N=C=O)c1`, with “inactive”; and `CN1C(=O)c2ccccc2C1=O`, with “inactive”.
Take `OCCCCC(O)CO` (configuration not stated): the AC50 was 23.2 µM (active).
As for `CN(c1nccc(=O)[nH]1)C1CCN(c2nc3ccccc3n2Cc2ccc(F)cc2)CC1`, the compound was called inactive.
Turning to `CCCCCC(C)=O`, the result was inactive.
For `CC(C=O)Cc1ccc(C(C)(C)C)cc1` (configuration not stated), the compound was classed as inactive.
Still for that read-out and setting: then `CN1CCOCC1`, with “inactive”; and `c1ccc(CN(Cc2ccccc2)Cc2ccccc2)cc1`, with “inactive”.
Take `CCCC(=O)c1ccccc1`: the result was inactive.
Same read-out and setting: then `CCCCCCC(=O)c1ccccc1`, with “inactive”.
As to `O=C1OC(=O)c2c(Cl)c(Cl)c(Cl)c(Cl)c21`, the result was inactive.
On to `C=CCOC(=O)CCCCCC`, for which the outcome was inactive.
As to `OC[C@H]1O[C@@H]2O[C@H]3[C@H](O)[C@@H](O)[C@@H](O[C@H]4[C@H](O)[C@@H](O)[C@@H](O[C@H]5[C@H](O)[C@@H](O)[C@@H](O[C@H]6[C@H](O)[C@@H](O)[C@@H](O[C@H]7[C@H](O)[C@@H](O)[C@@H](O[C@H]8[C@H](O)[C@@H](O)[C@@H](O[C@H]9[C@H](O)[C@@H](O)[C@@H](O[C@H]1[C@H](O)[C@H]2O)O[C@@H]9CO)O[C@@H]8CO)O[C@@H]7CO)O[C@@H]6CO)O[C@@H]5CO)O[C@@H]4CO)O[C@@H]3CO`, the call was inactive.
As for `CCO/C=C1\N=C(c2ccccc2)OC1=O`, the compound was called inactive.
`C#CC(C)N(C)C(=O)Nc1ccc(Cl)cc1` (configuration not stated): the compound was classed as inactive.
On the same count and under the same terms, for `FC(F)(F)COCC(F)(F)F` the value was “inactive”.
Same read-out and setting: then `O=C(Nc1ccc2c(O)c(N=Nc3ccc(N=Nc4ccc(S(=O)(=O)O)cc4)cc3)c(S(=O)(=O)O)cc2c1)c1ccccc1`, with “inactive”; and `C=C(C)C(=O)OCCOCCOCCOC(=O)C(=C)C`, with “inactive”.

The target of a further assay is Hepatocyte nuclear factor 6 (Homo sapiens) (UniProt Q9UBC0). The assay can be described thus: ATG_HNF6_CIS: Attagene CIS-FACTORIAL HepG2 Assay for human Hepatocyte Nuclear Factor 6 (HNF6) (AID 2282952). The conditions noted are these: HepG2 Attagene cis-factorial HNF6 reporter transcription; actives raise or lower the signal. The method, boiled down:
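HepG2 cells transiently transfected with cis-element-driven multiplexed reporter units measuring endogenous transcription factor activity. After 24 h exposure, reporter mRNA quantified by RT-PCR, FAM-labelled fragments and capillary electrophoresis; bidirectional fitting versus DMSO.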
As for `CCCC(O)C(O)CO` (configuration not stated), the result was inactive.
Turning to `COCCc1ccc(OCC(O)CNC(C)C)cc1` (configuration not stated), the call was inactive.
As to `NCCNc1cccc2ccccc12`, the result was inactive.
In the case of `C=C(C#N)C(=O)OCC`, the compound was classed as inactive.
Regarding `CC(C)=CCCC(C)CC(=O)O` (configuration not stated), the outcome was inactive.
Turning to `Cc1c(OCC(F)(F)F)ccnc1CS(=O)c1nc2ccccc2[nH]1` (configuration not stated), the compound was classed as inactive.
As to `Nc1ccc(NCCO)c([N+](=O)[O-])c1`, the compound was classed as inactive.
`CCOC(=O)c1ccc(N)cc1`: the outcome was inactive.
As for `Oc1ccc2cc(SSc3ccc4cc(O)ccc4c3)ccc2c1`, the compound was called inactive.
As to `CC1=CC[C@@]23C[C@@H]1C(C)(C)[C@@H]2CC[C@H]3C`, the result was inactive.
Consider `C=C(C)CNCC`, for which the outcome was inactive.
Same read-out and setting: then `CC(=O)NCCO`, with “inactive”.
Same read-out and setting: for `CC(C)(N=C=O)c1cccc(C(C)(C)N=C=O)c1` the value was “inactive”; for `COC(=O)c1ccc(C)cc1C1=NC(C)(C(C)C)C(=O)N1` (configuration not stated) (tested in a mixture with another compound), “inactive”; for `CN1C(=O)c2ccccc2C1=O`, “inactive”.
In the case of `OCCCCC(O)CO` (configuration not stated), the result was inactive.
Take `CCCCCCCCCCCC(=O)OC[C@@H](O)[C@H]1OC[C@H](O)[C@H]1O`: the outcome was inactive.
As for `CN(c1nccc(=O)[nH]1)C1CCN(c2nc3ccccc3n2Cc2ccc(F)cc2)CC1`, the compound was called inactive.
For `CCCCCC(C)=O`, the compound was called inactive.
Still for that read-out and setting: for `C[C@H](CCC(=O)NCC(=O)O)[C@H]1CC[C@H]2[C@@H]3[C@H](O)C[C@@H]4C[C@H](O)CC[C@]4(C)[C@H]3C[C@H](O)[C@]12C` the value was “inactive”.
Still for that read-out and setting: for `CC(C=O)Cc1ccc(C(C)(C)C)cc1` (configuration not stated) the value was “inactive”.
Still for that read-out and setting: then `CN1CCOCC1`, with “inactive”; and `c1ccc(CN(Cc2ccccc2)Cc2ccccc2)cc1`, with “inactive”; and `CC/C=C\CC/C=C/CO`, with “inactive”.
For `CCCC(=O)c1ccccc1`, the result was inactive.
In the case of `CCCCCCC(=O)c1ccccc1`, the result was inactive.
As to `O=C1OC(=O)c2c(Cl)c(Cl)c(Cl)c(Cl)c21`, the compound was called inactive.
Same read-out and setting: for `CCCCSCCCC` the value was “inactive”; for `C=C(CC(=O)O)C(=O)O`, “inactive”.
The same measure, in the same setting: for `C=CCOC(=O)CCCCCC` the value was “inactive”; for `OC[C@H]1O[C@@H]2O[C@H]3[C@H](O)[C@@H](O)[C@@H](O[C@H]4[C@H](O)[C@@H](O)[C@@H](O[C@H]5[C@H](O)[C@@H](O)[C@@H](O[C@H]6[C@H](O)[C@@H](O)[C@@H](O[C@H]7[C@H](O)[C@@H](O)[C@@H](O[C@H]8[C@H](O)[C@@H](O)[C@@H](O[C@H]9[C@H](O)[C@@H](O)[C@@H](O[C@H]1[C@H](O)[C@H]2O)O[C@@H]9CO)O[C@@H]8CO)O[C@@H]7CO)O[C@@H]6CO)O[C@@H]5CO)O[C@@H]4CO)O[C@@H]3CO`, “inactive”.
